# Measured values reported in PubChem BioAssay (Tox21).
# Several values for one entry are separate records, joined by “and”; a condition that tells them apart may be missing. Identical values can stand only once. Results filed as inconclusive are left out. Activity calls are given as the source filed them. The call rests on the fitted dose curve; in most records, active means well fitted cell-killing curve with a large enough effect in the repeat runs; inconclusive means weak or mixed curves, or effect the other way; inactive means no such curve, though single readings can be large or run the other way.
# Assay: qHTS assay to identify small molecule antagonists of the progesterone receptor (PR) signaling pathway - cell viability counter screen (AID 1346798); further: nearly all actives have a fitted effect of over 50% in size
# Details: PR-UAS-bla HEK293T viability, CellTiter-Glo luminescence, 16 h; series mostly up to 92.4 µM; activity change, negative = cytotoxicity: at the top concentration
# Text: National Center for Advancing Translational Sciences [NCATS]
# NIH Chemical Genomics Center [NCGC]
# U.S. Environmental Protection Agency [EPA]
# National Institutes of Environmental Health Sciences [NIEHS]
# National Toxicology Program [NTP]
# U.S. Food and Drug Administration [FDA]
# Progesterone receptor (PR), a nuclear hormone receptor, plays an important role in development, metabolic homeostasis and reproduction. It is activated by the steroid hormone progesterone. Endocrine disrupting chemicals (EDCs) and their interactions with steroid hormone receptors like PR causes disruption of normal endocrine function. To identify the compounds that inhibit PR signaling, a PR-UAS-bla GripTite cell line i.e. PR-UAS-bla HEK293T (Invitrogen, Carlsbad, CA, USA) containing a beta-lactamase reporter gene under the control of an UAS response element was used to screen Tox21 10K compound library. The cytotoxicity of the Tox21 compound library against the PR-bla cell line was tested in parallel by measuring the cell viability using CellTiter-Glo assay in the same wells.
# Tox21 Assay Protocol Summary:
# PR-UAS-bla HEK293T cells were dispensed at 3,000 cells/4 uL of assay medium containing 2% charcoal stripped FBS per well into black wall/clear-bottom 1536-well plates using a Multidrop Combi (ThermoFisher Scientific, Waltham, MA) dispenser. After the assay plates were incubated at a 37C and 5% CO2 for 4 hr, 23 nL of compounds dissolved in DMSO, positive controls or DMSO only was transferred to the assay plate by a Pintool station (Kalypsys, San Diego, CA), followed by addition of 1 uL of R5020 in assay medium using a Flying Reagent Dispenser (FRD, Aurora Discovery, San Diego, CA). The plates were incubated at 37C and 5% CO2 for 16 hr. Then 1 uL of LiveBLAzer B/G FRET substrate was added using a Flying Reagent Dispenser, the plates were incubated at room temperature for 2 hours, and fluorescence intensity was measured by an Envision plate reader (PerkinElmer, Shelton, CT). For cell viability readout that measures cytotoxicity, 4 uL/well of CellTiter-Glo reagent was added into the assay plates using a FRD. After 30 min incubation at room temperature, the luminescence intensity in the plates was measured using a ViewLux (PerkinElmer) plate reader.
# On the % scale 0 is the no-effect control and ±100 the full control effect; potency means the concentration at half of the fitted maximal effect.
Structure (SMILES),Potency,"activity change, negative = cytotoxicity"
CCCN[C@H]1CCc2nc(N)sc2C1,inactive,–
Cc1cccc([N+](=O)[O-])c1C(=O)O,–,0.184% (inactive)
CCCNC(C)C(=O)Nc1ccccc1C (stereo not given),–,0.0571% [at 42.5 µM] (inactive)
C=C(C)C1CC=C(C)C(OC(C)=O)C1 (stereo not given),inactive,–
CC(=O)CC(=O)Nc1ccc2[nH]c(=O)[nH]c2c1,–,-0.428% (inactive)
O=C(OCc1ccccc1)c1ccc(O)cc1,inactive,–
COc1cc(C(=S)N2CCOCC2)ccc1O,–,5.17% [at 42.5 µM] (inactive)
Cc1cc(OCCOCC[N+](C)(C)Cc2ccccc2)ccc1C(C)(C)CC(C)(C)C,54.2 µM (active) and 26.6 µM (active),–
CC1COc2c(N3CCN(C)CC3)c(F)cc3c(=O)c(C(=O)O)cn1c23 (stereo not given),–,7.22% [at 42.5 µM] (inactive)
O=C(Oc1ccccc1)c1ccccc1O,inactive,–
CC(C)(C)c1cc(C(C)(C)C)c(O)c(C(C)(C)C)c1,inactive,–
O=C(Cl)c1cccc(C(=O)Cl)c1,inactive,–
CCn1c2ccccc2c2cc(N)ccc21,inactive,–
CCC(CO)(CO)COCC(CC)(CO)CO,–,4.56% (inactive)
NCCO,–,15.5% (inactive)
OCC(CO)N[C@H]1C[C@](O)(CO)[C@@H](O)[C@H](O)[C@H]1O,–,11.3% [at 42.5 µM] (inactive)
COc1nc(C)nc(Cl)c1NC1=NCCN1,–,0.906% [at 42.5 µM] (inactive)
Cc1scc2c1N(C(=O)CN1CCN(C)CC1)c1ccccc1NC2=O,–,9.43% [at 42.5 µM] (inactive)
O=C1NCC2(CCN(CCc3ccccc3)CC2)O1,–,-23.7% [at 42.5 µM] (inactive)
CCC(C)(Oc1ccc(C2(c3ccc(OC(C)(CC)C(=O)O)cc3)CCCCC2)cc1)C(=O)O (stereo not given),–,9.54% [at 42.5 µM] (inactive)

Structure (SMILES),Potency,"activity change, negative = cytotoxicity"
CCN(CC)C(=O)Nc1ccc(OCC(O)CNC(C)(C)C)c(C(C)=O)c1 (stereo not given),–,-23.5% [at 42.5 µM] (inactive)
N[C@@H]1CONC1=O,–,6.38% [at 42.5 µM] (inactive)
O=C(O)c1cc(Cl)cc(Cl)c1,–,-9.69% (inactive)
NC12CC3CC(CC(C3)C1)C2,–,-0.918% [at 42.5 µM] (inactive)
C=C(C)C(=O)O,inactive,–
Cc1cccc(O)c1C,–,-22.8% (inactive)
CCn1cc(C(=O)O)c(=O)c2cc(F)c(N3CCNC(C)C3)c(F)c21 (stereo not given),–,3.17% [at 42.5 µM] (inactive)
O=C(O)c1cn(-c2ccc(F)cc2)c2cc(N3CCNCC3)c(F)cc2c1=O,inactive,–
Nc1nc2ccccc2[nH]1,inactive,–
BrC1CCC(Br)C(Br)CCC(Br)C(Br)CCC1Br (stereo not given),54.3 µM (active) and 51.7 µM (active),–
O=Cc1ccc(Cl)cc1,–,11.8% (inactive)
CCOc1ccc2c(c1)C(C)=CC(C)(C)N2,inactive,–
CC(C)(C)c1ccccc1,–,1.23% (inactive)
CC(C)CCCCCCc1ccc(O)cc1,6.22 µM (active),–
CCc1ccc(C(c2ccc(CC)cc2)C(Cl)Cl)cc1,inactive,–
CCCCCCCCCCCCc1ccccc1O,38.6 µM (active),–
c1cc(C(c2ccc(OCC3CO3)cc2)C(c2ccc(OCC3CO3)cc2)c2ccc(OCC3CO3)cc2)ccc1OCC1CO1 (stereo not given),inactive,–
CC(C(O)c1ccc(O)cc1)N1CCC(Cc2ccccc2)CC1 (stereo not given),–,-8.06% [at 42.5 µM] (inactive)
CCCCOCCOC(=O)c1ccccc1C(=O)OCCOCCCC,–,9.55% (inactive)
CC(N)=O,–,5.28% [at 238 µM] (inactive)
